Test results from PubChem BioAssay (EPA / NIEHS).
Activity calls are given as the source filed them. How the source made its calls: active means hit-call score of the fitted dose curve at least 0.9, where 1 is the maximum; inactive means score below 0.9.

Experiments:
Details in all cases: mRNA level, 48 h; actives raise or lower the signal
[1] = read-out: Nuclear factor erythroid 2-related factor 2 (Homo sapiens) (UniProt Q16236); experiment: LTEA_HepaRG_NFE2L2: Life Technologies and Expression Analysis (LTEA) Assay for Nuclear factor erythroid 2-related factor 2 (NFE2L2) Transcription Factor using HepaRG (AID 2283527)
Summary of the method: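 Differentiated human HepaRG cells, serum-free induction medium, exposed 48 h in duplicate to eight half-log concentrations up to 100 uM in 0.5% DMSO. NFE2L2 mRNA by Fluidigm TaqMan qRT-PCR, normalised to ACTB, GAPDH, POLR2A; bidirectional change versus DMSO.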

[2] = read-out: succinate dehydrogenase complex iron sulfur subunit B (SDHB), SDHB (gene 6390); experiment: LTEA_HepaRG_SDHB: Life Technologies and Expression Analysis (LTEA) Assay for succinate dehydrogenase complex iron sulfur subunit B (SDHB) using HepaRG (AID 2283528)
Summary of the method: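 SDHB transcript level read by TaqMan qRT-PCR, housekeeping-normalised (ACTB, GAPDH, POLR2A), after 48 h chemical treatment of plated HepaRG cells; eight concentrations top 100 uM, half-log steps, 0.5% DMSO, duplicates; fitted both directions against DMSO.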

[3] = read-out: Signal transducer and activator of transcription 3 (Homo sapiens) (UniProt P40763); experiment: LTEA_HepaRG_STAT3: Life Technologies and Expression Analysis (LTEA) Assay for Signal transducer and activator of transcription (STAT3) using HepaRG (AID 2283529)
Summary of the method: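 Differentiated HepaRG cells, serum-free induction medium, dosed 48 h in duplicate, 8 half-log concentrations from 100 uM in 0.5% DMSO. STAT3 mRNA by qRT-PCR, normalised to ACTB, GAPDH, POLR2A; bidirectional fit versus DMSO.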

[4] = read-out: solute carrier (SLCO1B1), SLCO1B1 (gene 10599); experiment: LTEA_HepaRG_SLCO1B1: Life Technologies and Expression Analysis (LTEA) Assay for solute carrier (SLCO1B1) using HepaRG (AID 2283530)
Summary of the method: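 Differentiated human HepaRG cells, plated 48 h, switched to serum-free induction medium and exposed in duplicate for 48 h to 8 half-log concentrations (top 100 uM) in 0.5% DMSO. SLCO1B1 mRNA by TaqMan qRT-PCR, normalized to ACTB/GAPDH/POLR2A.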

[5] = read-out: sulfotransferase 2A1 (SULT2A1), SULT2A1 (gene 6822); experiment: LTEA_HepaRG_SULT2A1: Life Technologies and Expression Analysis (LTEA) Assay for sulfotransferase 2A1 (SULT2A1) using HepaRG (AID 2283531)
Summary of the method: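 Differentiated human HepaRG cells in serum-free induction medium were exposed for 48 h to eight half-log concentrations (top 100 uM, 0.5% DMSO). SULT2A1 mRNA was measured by qRT-PCR, normalized to ACTB, GAPDH and POLR2A, and fitted bidirectionally against DMSO.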

[6] = read-out: Transforming Growth Factor (TGFA), TGFA (gene 7039); experiment: LTEA_HepaRG_TGFA: Life Technologies and Expression Analysis (LTEA) Assay for Transforming Growth Factor (TGFA) using HepaRG (AID 2283532)
Summary of the method: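 Differentiated HepaRG cells exposed 48 hours in serum-free induction medium, 0.5% DMSO vehicle, 8-point half-log series from 100 uM, in duplicate. TGFA mRNA by TaqMan qRT-PCR, normalised to ACTB, GAPDH, POLR2A; bidirectional fit versus DMSO.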

[7] = read-out: Transforming Growth Factor (TGFB1), TGFB1 (gene 7040); experiment: LTEA_HepaRG_TGFB1: Life Technologies and Expression Analysis (LTEA) Assay for Transforming Growth Factor (TGFB1) Transporter using HepaRG (AID 2283533)
Summary of the method: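 Differentiated human HepaRG cells in serum-free induction medium were exposed in duplicate for 48 h to eight concentrations (top 100 uM, half-log steps, 0.5% DMSO). TGFB1 mRNA was quantified by qRT-PCR, normalized to ACTB, GAPDH, POLR2A, and fitted bidirectionally against DMSO.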

TIMP1, TIMP1 (gene 7076) = experiment: LTEA_HepaRG_TIMP1: Life Technologies and Expression Analysis (LTEA) Assay for TIMP1 using HepaRG (AID 2283534)
Summary of the method: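 Differentiated human HepaRG cells in serum-free induction medium were exposed 48 h to chemicals (8 half-log concentrations, top 100 uM, 0.5% DMSO). TIMP1 mRNA was quantified by TaqMan qRT-PCR, normalized to ACTB/GAPDH/POLR2A; bidirectional fit versus DMSO.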

[8] = read-out: Tumor necrosis factor receptor 1 (TNFRSF1A), TNFRSF1A (gene 7132); experiment: LTEA_HepaRG_TNFRSF1A: Life Technologies and Expression Analysis (LTEA) Assay for Tumor necrosis factor receptor 1 (TNFRSF1A) using HepaRG (AID 2283535)
Summary of the method: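 Differentiated human HepaRG cells were exposed in duplicate for 48 h in serum-free induction medium to eight concentrations (top 100 uM, half-log steps, 0.5% DMSO). TNFRSF1A mRNA was quantified by qRT-PCR, normalized to ACTB, GAPDH and POLR2A, then fitted bidirectionally against DMSO.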

[9] = read-out: Thyroid Hormone Responsive (THRSP), THRSP (gene 7069); experiment: LTEA_HepaRG_THRSP: Life Technologies and Expression Analysis (LTEA) Assay for Thyroid Hormone Responsive (THRSP) using HepaRG (AID 2283536)
Summary of the method: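 Differentiated HepaRG cells treated 48 h in serum-free induction medium with 8 half-log concentrations up to 100 uM (0.5% DMSO), duplicates. THRSP mRNA by TaqMan qRT-PCR normalised to ACTB, GAPDH, POLR2A; bidirectional fit versus DMSO.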

Measured: AC50

Signal transducer and activator of transcription 3 (Homo sapiens), sequence (P40763 whole entry, looked up): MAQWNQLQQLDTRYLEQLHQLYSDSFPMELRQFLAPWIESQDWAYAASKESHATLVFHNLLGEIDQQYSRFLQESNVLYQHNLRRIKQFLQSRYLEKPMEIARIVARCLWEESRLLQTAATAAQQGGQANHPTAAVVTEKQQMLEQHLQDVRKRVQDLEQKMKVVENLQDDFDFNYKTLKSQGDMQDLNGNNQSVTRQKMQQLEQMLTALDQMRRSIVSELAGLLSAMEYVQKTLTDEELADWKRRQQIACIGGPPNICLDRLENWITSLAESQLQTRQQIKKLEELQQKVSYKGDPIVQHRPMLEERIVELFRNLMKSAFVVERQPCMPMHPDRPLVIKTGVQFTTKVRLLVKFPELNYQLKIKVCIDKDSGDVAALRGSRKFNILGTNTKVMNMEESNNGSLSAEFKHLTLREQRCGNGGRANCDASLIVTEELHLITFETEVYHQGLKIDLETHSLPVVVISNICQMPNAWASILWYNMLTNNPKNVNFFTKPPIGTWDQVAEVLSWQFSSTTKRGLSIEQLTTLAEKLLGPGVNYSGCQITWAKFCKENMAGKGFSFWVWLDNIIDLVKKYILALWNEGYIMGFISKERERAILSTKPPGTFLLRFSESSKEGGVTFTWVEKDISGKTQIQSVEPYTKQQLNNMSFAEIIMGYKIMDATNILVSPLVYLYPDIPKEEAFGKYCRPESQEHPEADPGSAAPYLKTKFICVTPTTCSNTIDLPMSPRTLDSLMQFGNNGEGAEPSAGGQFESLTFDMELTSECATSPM
Nuclear factor erythroid 2-related factor 2 (Homo sapiens), sequence (Q16236 whole entry, looked up): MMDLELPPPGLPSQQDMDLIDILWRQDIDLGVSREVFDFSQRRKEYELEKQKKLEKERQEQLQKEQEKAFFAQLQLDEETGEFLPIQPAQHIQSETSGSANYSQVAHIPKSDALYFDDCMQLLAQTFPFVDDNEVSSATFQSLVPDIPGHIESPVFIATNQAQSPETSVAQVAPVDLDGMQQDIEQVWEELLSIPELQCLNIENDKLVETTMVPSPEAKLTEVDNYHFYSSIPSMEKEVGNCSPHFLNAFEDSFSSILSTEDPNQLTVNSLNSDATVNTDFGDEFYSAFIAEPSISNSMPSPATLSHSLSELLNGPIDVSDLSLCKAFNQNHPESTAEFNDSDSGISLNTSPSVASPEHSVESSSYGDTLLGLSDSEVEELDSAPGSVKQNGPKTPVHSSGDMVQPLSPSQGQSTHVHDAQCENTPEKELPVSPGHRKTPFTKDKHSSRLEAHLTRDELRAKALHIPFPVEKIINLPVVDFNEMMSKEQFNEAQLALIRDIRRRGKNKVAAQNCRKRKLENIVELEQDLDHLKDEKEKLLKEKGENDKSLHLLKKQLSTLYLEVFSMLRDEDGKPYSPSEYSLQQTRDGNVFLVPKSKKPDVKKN

C=CC(=O)NCNC(=O)C=C
inactive: [1] | [2] | [3] | [4] | [5] | [6] | [7] | TIMP1, TIMP1 (gene 7076) | [8] | [9]

Oc1c(Cl)c(Cl)c(Cl)c(Cl)c1Cl
inactive: [1]
active: [2] 2.04 µM | [3] 1.19 µM | [4] 3.96 µM | [5] 4.65 µM | [6] 12.3 µM | [7] 5.06 µM | TIMP1, TIMP1 (gene 7076) 14.9 µM | [8] 5.95 µM | [9] 3.94 µM

CCOCCOC(C)=O
inactive: [1] | [2] | [3] | [4] | [5] | [6] | [7] | TIMP1, TIMP1 (gene 7076) | [8] | [9]

Cc1cc(O)ccc1Cl
inactive: [1] | [2] | [3] | [4] | [5] | [6] | [7] | TIMP1, TIMP1 (gene 7076) | [8] | [9]

O=C(O)C(F)(F)C(F)(F)C(F)(F)C(F)(F)C(F)(F)C(F)(F)C(F)(F)C(F)(F)C(F)(F)F
active: [2] 88.9 µM | [3] 79.3 µM | [4] 61.8 µM | [5] 35.7 µM | [6] 23.4 µM | [7] 23.3 µM | TIMP1, TIMP1 (gene 7076) 91.7 µM | [8] 78 µM | [9] 15.6 µM
inactive: [1]

CCOC(=O)C(O)(c1ccc(Cl)cc1)c1ccc(Cl)cc1
inactive: [1] | [2] | [3] | [4] | [5] | [6] | [7] | TIMP1, TIMP1 (gene 7076) | [8] | [9]

COc1ccc(O)c(C(C)(C)C)c1
inactive: [1] | [2] | [3] | [4] | [5] | [6] | [7] | TIMP1, TIMP1 (gene 7076) | [9]

COS(=O)(=O)OC
inactive: [1] | [2] | [3] | [5] | [6] | [7] | TIMP1, TIMP1 (gene 7076) | [8] | [9]

CO/C=C(/C(=O)OC)c1ccccc1COc1cccc(C(F)(F)F)n1
inactive: [2] | [7]
active: [1] 21.6 µM | [3] 3.4 µM | [4] 8.29 µM | [5] 21.5 µM | [6] 10.6 µM | TIMP1, TIMP1 (gene 7076) 26.8 µM | [8] 4.97 µM | [9] 7.31 µM

CCC(C)c1cc([N+](=O)[O-])cc([N+](=O)[O-])c1O (configuration not stated)
active: [2] 0.656 µM | [3] 0.631 µM | [4] 2.32 µM | [5] 3.13 µM | [6] 4.14 µM | TIMP1, TIMP1 (gene 7076) 2.51 µM | [8] 4.74 µM | [9] 1.98 µM
inactive: [1] | [7]

C[C@]12CCC(=O)C=C1CC[C@@H]1[C@@H]2CC[C@]2(C)C(=O)CC[C@@H]12
inactive: [1] | [2] | [3] | [4] | [7] | TIMP1, TIMP1 (gene 7076) | [8]
active: [5] 15.2 µM | [6] 50 µM | [9] 1.39 µM

CCCCCCCCCc1ccc(O)cc1
inactive: [1] | [2] | [3] | [4] | [5] | [6] | [7] | TIMP1, TIMP1 (gene 7076) | [8] | [9]

Clc1ccc(Cl)cc1
inactive: [1] | [2] | [3] | [4] | [5] | [6] | [7] | TIMP1, TIMP1 (gene 7076) | [8] | [9]

CC(c1ccc(O)cc1)(c1ccc(O)cc1)c1ccc(O)cc1
active: [1] 73.9 µM | [2] 50 µM | [3] 90.9 µM | [5] 84 µM | TIMP1, TIMP1 (gene 7076) 85.3 µM | [9] 23.9 µM
inactive: [4] | [6] | [7] | [8]

Cc1cc(-c2ccc(N)c(C)c2)ccc1N
inactive: [1] | [2] | [3] | [4] | [5] | [6] | [7] | TIMP1, TIMP1 (gene 7076) | [8] | [9]

CCSC(=O)N(CC)C1CCCCC1
inactive: [1] | [2] | [3] | [4] | [5] | [6] | TIMP1, TIMP1 (gene 7076) | [8] | [9]

CCCCCCCCOC(=O)c1ccccc1C(=O)OCCCCCCCC
inactive: [1] | [2] | [3] | [4] | [5] | [6] | [7] | TIMP1, TIMP1 (gene 7076) | [8] | [9]

Cc1ccccc1CO[C@@H]1C[C@@]2(C(C)C)CC[C@]1(C)O2
active: [9] 71.7 µM
inactive: [1] | [2] | [3] | [4] | [5] | [6] | [7] | TIMP1, TIMP1 (gene 7076) | [8]

CCC(=O)O[C@H]1CC[C@H]2[C@@H]3CCC4=CC(=O)CC[C@]4(C)[C@H]3CC[C@]12C
inactive: [1] | [2] | [3] | [5] | [6] | [7] | TIMP1, TIMP1 (gene 7076) | [8] | [9]
active: [4] 12.6 µM

Oc1ccc(Cl)cc1Cl
inactive: [1] | [2] | [3] | [4] | [5] | [6] | [7] | TIMP1, TIMP1 (gene 7076) | [8] | [9]

N#Cc1ccc(N(CC(N)=O)CC(F)(F)F)cc1C(F)(F)F
active: [9] 0.103 µM
inactive: [1] | [2] | [3] | [4] | [5] | [6] | [7] | TIMP1, TIMP1 (gene 7076) | [8]

ClC1=C(Cl)[C@]2(Cl)[C@@H]3[C@@H](Cl)[C@H]4O[C@H]4[C@@H]3C1(Cl)C2(Cl)Cl
inactive: [1] | [2] | [3] | [4] | [5] | [6] | [7] | TIMP1, TIMP1 (gene 7076) | [8] | [9]

C1CC2OC2CC1C1CO1 (configuration not stated)
inactive: [1] | [2] | [3] | [4] | [5] | [6] | [7] | TIMP1, TIMP1 (gene 7076) | [8] | [9]

Cc1cccc(C)c1N
inactive: [1] | [2] | [3] | [4] | [5] | [6] | [7] | TIMP1, TIMP1 (gene 7076) | [8] | [9]

C=CC(N)=O
inactive: [1] | [2] | [3] | [4] | [5] | [6] | [7] | TIMP1, TIMP1 (gene 7076) | [8] | [9]

O=S(=O)(O)C(F)(F)C(F)(F)C(F)(F)C(F)(F)F
inactive: [1] | [2] | [3] | [4] | [5] | [6] | [7] | TIMP1, TIMP1 (gene 7076) | [8] | [9]

O=S(=O)(O)C(F)(F)C(F)(F)C(F)(F)C(F)(F)C(F)(F)C(F)(F)F
active: [1] 0.979 µM | [2] 8.54 µM
inactive: [3] | [4] | [5] | [6] | [7] | TIMP1, TIMP1 (gene 7076) | [8] | [9]

Nn1cnnc1
inactive: [1] | [2] | [3] | [4] | [5] | [6] | [7] | TIMP1, TIMP1 (gene 7076) | [8] | [9]

O=C(NC(=O)c1cc(F)c(F)cc1Cl)Nc1cc(F)ccc1N1CCC(C(=O)O)CC1
inactive: [1] | [2] | [3] | [4] | [5] | [6] | [7] | TIMP1, TIMP1 (gene 7076) | [8] | [9]

NS(=O)(=O)C(F)(F)C(F)(F)C(F)(F)C(F)(F)C(F)(F)C(F)(F)C(F)(F)C(F)(F)F
active: [1] 2.76 µM | [2] 4.97 µM | [3] 15.2 µM | [4] 9.33 µM | [5] 13.1 µM | [6] 12 µM | [7] 39.4 µM | TIMP1, TIMP1 (gene 7076) 12.4 µM | [8] 29.4 µM | [9] 7.4 µM

CC1=C2C[C@H]3[C@@H](CC=C4C[C@@H](O)CC[C@@]43C)[C@@H]2CC[C@]12O[C@@H]1C[C@H](C)CN[C@H]1[C@H]2C
inactive: [1] | [2] | [3] | [4] | [5] | [6] | [7] | TIMP1, TIMP1 (gene 7076) | [8] | [9]

CCNc1nc(NC(C)C)nc(SC)n1
inactive: [1] | [2] | [3] | [4] | [5] | [6] | [7] | TIMP1, TIMP1 (gene 7076) | [8] | [9]
